Reference: the supplement of paper PMC8007513
Where a name gives a salt, the structure may show the parent alone. ± gives the standard error. Out of some 1,300 compounds screened, about 130 (10%) showed an effect of 50% or more. Many of the other results were omitted from the sample, so strong results are more common in it than they were.

Tested on: Trichoderma virens ATCC 9645
Assay: growth yield (OD600) with compound + IPBC relative to untreated control; higher = less growth inhibition
Conditions: compound concentration: 100 uM, IPBC concentration: 200 ng/ml
Summary of the method: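 Trichoderma virens ATCC 9645 spores at 15,000 spores ml^−1 in potato dextrose broth were exposed in 96-well plates to library compounds at 100 μM final, with or without a biocide at 200 ng ml^−1. After growth at 30 °C, OD600 was read at 40 h and 72 h. Values are growth relative to the control without either agent, averaged over duplicate screens.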

SMILES | growth yield (40 h) [%] | growth yield (72 h) [%]
CN1CCCCC1CCN1c2ccccc2Sc2ccc([S+](C)[O-])cc21 (stereo not given) [Mesoridazine besylate] + CCCCNC(=O)OCC#CI [3-iodo-2-propynyl butylcarbamate (IPBC)] | 72.6 ± 2.4 | 89.25 ± 0.52
C[C@@H]1C[C@H]2[C@@H]3C[C@H](F)C4=CC(=O)C=C[C@]4(C)[C@@]3(F)[C@@H](O)C[C@]2(C)[C@@]1(O)C(=O)COC(=O)C(C)(C)C [Flumethasone pivalate] + CCCCNC(=O)OCC#CI [3-iodo-2-propynyl butylcarbamate (IPBC)] | 90.9 ± 2.5 | 90.3 ± 2
c1ccc2[nH]c(-c3cscn3)nc2c1 [Tiabendazole] + CCCCNC(=O)OCC#CI [3-iodo-2-propynyl butylcarbamate (IPBC)] | 4.7652 ± 1.4e-15 | 3.3561 ± 1.3e-15
CSc1ccc2c(c1)N(CCC1CCCCN1C)c1ccccc1S2 (stereo not given) [Thioridazine hydrochloride] + CCCCNC(=O)OCC#CI [3-iodo-2-propynyl butylcarbamate (IPBC)] | 3.81 ± 0.64 | 2.94 ± 0.21
Cc1cccc(C)c1NC(=O)CN1CCN(CCCC(c2ccc(F)cc2)c2ccc(F)cc2)CC1 [Lidoflazine] + CCCCNC(=O)OCC#CI [3-iodo-2-propynyl butylcarbamate (IPBC)] | 10.3 ± 1.1 | 78.6 ± 7.7
CN1CCC[C@@H]1CCO[C@](C)(c1ccccc1)c1ccc(Cl)cc1 [Clemastine fumarate] + CCCCNC(=O)OCC#CI [3-iodo-2-propynyl butylcarbamate (IPBC)] | 53.2 ± 1.8 | 92.4 ± 0.94
CCCCc1cc2ccccc2c(OCCN(C)C)n1 [Dimethisoquin hydrochloride] + CCCCNC(=O)OCC#CI [3-iodo-2-propynyl butylcarbamate (IPBC)] | 52.1 ± 0.64 | 82.64 ± 0.42
CC(CN(C)C)CN1c2ccccc2Sc2ccccc21 (stereo not given) [Trimeprazine tartrate] + CCCCNC(=O)OCC#CI [3-iodo-2-propynyl butylcarbamate (IPBC)] | 71.5 ± 3.8 | 92 ± 3.9
COc1ccc2[nH]cc(CCNC(C)=O)c2c1 [Melatonin] + CCCCNC(=O)OCC#CI [3-iodo-2-propynyl butylcarbamate (IPBC)] | 82.9 ± 4.1 | 92.3 ± 4
CO/N=C1\CN(c2nc3c(cc2F)c(=O)c(C(=O)O)cn3C2CC2)CC1CN (stereo not given) [Gemifloxacin mesylate] + CCCCNC(=O)OCC#CI [3-iodo-2-propynyl butylcarbamate (IPBC)] | 103 ± 17 | 104 ± 11
COc1ccccc1Oc1c(NS(=O)(=O)c2ccc(C(C)(C)C)cc2)nc(-c2ncccn2)nc1OCCO [Bosentan] + CCCCNC(=O)OCC#CI [3-iodo-2-propynyl butylcarbamate (IPBC)] | 117 ± 2.4 | 114 ± 5.8
C[C@]12CCC(=O)C(O)=C1CC[C@@H]1[C@@H]2CC[C@]2(C)C(=O)CC[C@@H]12 [Formestane] + CCCCNC(=O)OCC#CI [3-iodo-2-propynyl butylcarbamate (IPBC)] | 71.5 ± 3.8 | 91.2 ± 1.1
CC(N/C(=N\C#N)Nc1ccncc1)C(C)(C)C (stereo not given) [Pinacidil] + CCCCNC(=O)OCC#CI [3-iodo-2-propynyl butylcarbamate (IPBC)] | 97.7 ± 5.9 | 102 ± 2.9
N=C(N)NC(=O)Cc1c(Cl)cccc1Cl [Guanfacine hydrochloride] + CCCCNC(=O)OCC#CI [3-iodo-2-propynyl butylcarbamate (IPBC)] | 79.9 ± 4.3 | 90.7 ± 3.7
CNCC(O)c1ccc(OC(=O)C(C)(C)C)c(OC(=O)C(C)(C)C)c1 (stereo not given) [Dipivefrin hydrochloride] + CCCCNC(=O)OCC#CI [3-iodo-2-propynyl butylcarbamate (IPBC)] | 79.4 ± 1.3 | 88.83 ± 0.1
COc1ccccc1OCC(O)CN1CCN(CC(=O)Nc2c(C)cccc2C)CC1 (stereo not given) [Ranolazine] + CCCCNC(=O)OCC#CI [3-iodo-2-propynyl butylcarbamate (IPBC)] | 89.7 ± 2.4 | 94.2 ± 2.7
O=c1n(CCCN2CCN(c3cccc(Cl)c3)CC2)nc2ccccn12 [Trazodone hydrochloride] + CCCCNC(=O)OCC#CI [3-iodo-2-propynyl butylcarbamate (IPBC)] | 51 ± 1.1 | 86.1 ± 0.94
CC(C)(C)NCC(O)COc1cccc2c1CC(O)C(O)C2 (stereo not given) [Nadolol] + CCCCNC(=O)OCC#CI [3-iodo-2-propynyl butylcarbamate (IPBC)] | 102 ± 19 | 100 ± 10
O=C1CCC(N2C(=O)c3ccccc3C2=O)C(=O)N1 (stereo not given) [Thalidomide] + CCCCNC(=O)OCC#CI [3-iodo-2-propynyl butylcarbamate (IPBC)] | 95.3 ± 3.2 | 101 ± 4.4
CN(C)CCCN1c2ccccc2Sc2ccc(Cl)cc21 [Chlorpromazine hydrochloride] + CCCCNC(=O)OCC#CI [3-iodo-2-propynyl butylcarbamate (IPBC)] | 52.4 ± 4.1 | 87.2 ± 2.2

SMILES | growth yield (40 h) [%] | growth yield (72 h) [%]
O=C(O)CCC(=O)c1ccc(-c2ccccc2)cc1 [Fenbufen] + CCCCNC(=O)OCC#CI [3-iodo-2-propynyl butylcarbamate (IPBC)] | 71.5 ± 2.9 | 92.2 ± 1.8
OCCN1CCN(CCCN2c3ccccc3C=Cc3ccccc32)CC1 [Opipramol dihydrochloride] + CCCCNC(=O)OCC#CI [3-iodo-2-propynyl butylcarbamate (IPBC)] | 69.57 ± 0.64 | 92.4 ± 3
CN1CCN(CCCN2c3ccccc3Sc3ccc(S(=O)(=O)N(C)C)cc32)CC1 [Thioproperazine dimesylate] + CCCCNC(=O)OCC#CI [3-iodo-2-propynyl butylcarbamate (IPBC)] | 37.8 ± 0.95 | 97.1 ± 5
CC(C)c1nc(CN(C)C(=O)N[C@H](C(=O)N[C@@H](Cc2ccccc2)C[C@H](O)[C@H](Cc2ccccc2)NC(=O)OCc2cncs2)C(C)C)cs1 [Ritonavir] + CCCCNC(=O)OCC#CI [3-iodo-2-propynyl butylcarbamate (IPBC)] | 119 ± 1.6 | 119 ± 1.5
O=C1NCN(c2ccccc2)C12CCN(CCCC(c1ccc(F)cc1)c1ccc(F)cc1)CC2 [Fluspirilen] + CCCCNC(=O)OCC#CI [3-iodo-2-propynyl butylcarbamate (IPBC)] | 99.4 ± 6.3 | 118 ± 4.2
CC12CC3CC(C)(C1)CC(N)(C3)C2 [Memantine Hydrochloride] + CCCCNC(=O)OCC#CI [3-iodo-2-propynyl butylcarbamate (IPBC)] | 109 ± 3 | 108 ± 4.2
CCOC(=O)[C@@](C)(N)Cc1ccc(O)c(O)c1 [Methyldopate hydrochloride] + CCCCNC(=O)OCC#CI [3-iodo-2-propynyl butylcarbamate (IPBC)] | 110 ± 6 | 106 ± 6.2
OCCN1CCN(CCCN2c3ccccc3Sc3ccc(Cl)cc32)CC1 [Perphenazine] + CCCCNC(=O)OCC#CI [3-iodo-2-propynyl butylcarbamate (IPBC)] | 4.29 ± 0.48 | 2.94 ± 0.42
COc1ccc2c(c1)N(C[C@H](C)CN(C)C)c1ccccc1S2 [Methotrimeprazine maleat salt] + CCCCNC(=O)OCC#CI [3-iodo-2-propynyl butylcarbamate (IPBC)] | 76.4 ± 1.4 | 92.61 ± 0.32
Clc1ccc2c(c1)C(N1CCNCC1)=Nc1ccccc1O2 [Amoxapine] + CCCCNC(=O)OCC#CI [3-iodo-2-propynyl butylcarbamate (IPBC)] | 81.3 ± 6 | 99.9 ± 7
O=C1[C@H]2CCCC[C@H]2C(=O)N1CCCCN1CCN(c2nsc3ccccc23)CC1 [Perospirone] + CCCCNC(=O)OCC#CI [3-iodo-2-propynyl butylcarbamate (IPBC)] | 79.4 ± 0.95 | 88.41 ± 0.32
CCCCCNC(=N)N/N=C/c1c[nH]c2ccc(OC)cc12 [Tegaserod maleate] + CCCCNC(=O)OCC#CI [3-iodo-2-propynyl butylcarbamate (IPBC)] | 5.4 | 5.24 ± 0.21
CCN[C@H]1CN(CCCOC)S(=O)(=O)c2sc(S(N)(=O)=O)cc21 [Brinzolamide] + CCCCNC(=O)OCC#CI [3-iodo-2-propynyl butylcarbamate (IPBC)] | 76.1 ± 0.79 | 86.31 ± 0.32
Cc1ncc([N+](=O)[O-])n1CC(C)O (stereo not given) [Secnidazole] + CCCCNC(=O)OCC#CI [3-iodo-2-propynyl butylcarbamate (IPBC)] | 95.9 ± 13 | 94.5 ± 9.8
N[C@@H]1CONC1=O [D-cycloserine] + CCCCNC(=O)OCC#CI [3-iodo-2-propynyl butylcarbamate (IPBC)] | 86.2 ± 1.1 | 90.3 ± 1.8
CN(C)CCCN1c2ccccc2CCc2ccc(Cl)cc21 [Clomipramine hydrochloride] + CCCCNC(=O)OCC#CI [3-iodo-2-propynyl butylcarbamate (IPBC)] | 59.6 ± 1.4 | 93.2 ± 2
CC(C)(C)NC[C@H](O)COc1ccccc1C1CCCC1 [Penbutolol sulfate] + CCCCNC(=O)OCC#CI [3-iodo-2-propynyl butylcarbamate (IPBC)] | 74.8 ± 6.2 | 91.56 ± 0.73
CN1CCN(CCCN2c3ccccc3Sc3ccc(Cl)cc32)CC1 [Prochlorperazine dimaleate] + CCCCNC(=O)OCC#CI [3-iodo-2-propynyl butylcarbamate (IPBC)] | 3.18 | 2.73 ± 0.21
CCCCC[C@H](O)/C=C/[C@H]1[C@H](O)CC(=O)[C@@H]1CCCCCCC(=O)O [Alprostadil] + CCCCNC(=O)OCC#CI [3-iodo-2-propynyl butylcarbamate (IPBC)] | 108 ± 3.3 | 107 ± 2.8
CN(CCCN1c2ccccc2CCc2ccccc21)CC(=O)c1ccc(Cl)cc1 [Lofepramine] + CCCCNC(=O)OCC#CI [3-iodo-2-propynyl butylcarbamate (IPBC)] | 78.31 ± 0.48 | 91.7 ± 1.3
